Test results: PubChem BioAssay AID1159580 (chemical genetic matrix, 2015)
The whole screen tested about 5,500 compounds, of which about 2,000 (36%) were called active. Another 18% or so got no clear call; they are omitted. Cut-off read from the data, not from the text of the source: active = normalized growth mostly below about 0.91 (no sharp cut-off); inconclusive = no clear call, values can overlap the other calls; inactive = mostly above about 0.92. This is one part of the list.

Assay: chemical genetic growth profiling, strain panel (AID 1159580);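 note: tested at 20 µM; growth read once vehicle control cultures reached saturation at 30 °C; 1 = growth at the plate median or of vehicle wells; lower values mean less growth of the strain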
Conditions: S. cerevisiae deletion strains, growth OD

Measured: normalized growth

CNC(=O)Oc1ccccc1OC(C)C
inactive: locus YAL013W, strain DEP1, stronger effect = lower value 1.01 | locus YAL021C, strain ccr4, stronger effect = lower value 0.987 | locus YAL026C, strain drs2, stronger effect = lower value 0.99 | locus YAL030W, strain snc1, stronger effect = lower value 0.992 | locus YBL061C, strain skt5, stronger effect = lower value 0.987 | locus YBR009C, strain hhf1, stronger effect = lower value 0.99 | locus YBR021W, strain FUR4, stronger effect = lower value 1.02 | locus YBR023C, strain chs3, stronger effect = lower value 0.985 | locus YBR171W, strain sec66, stronger effect = lower value 0.97 | locus YBR229C, strain ROT2, stronger effect = lower value 1.02 | locus YBR231C, strain swc5, stronger effect = lower value 0.984 | locus YBR279W, strain paf1, stronger effect = lower value 0.989 | locus YCL011C, strain gbp2, stronger effect = lower value 0.994 | locus YCL016C, strain dcc1, stronger effect = lower value 0.99 | locus YCL029C, strain bik1, stronger effect = lower value 0.994 | locus YCL061C, strain MRC1, stronger effect = lower value 0.994 | locus YCL069W, strain vba3, stronger effect = lower value 0.989 | locus YCR088W, strain abp1, stronger effect = lower value 0.99 | locus YDL005C, strain med2, stronger effect = lower value 0.985 | locus YDL035C, strain GPR1, stronger effect = lower value 1.03 | locus YDL040C, strain nat1, stronger effect = lower value 0.979 | locus YDL074C, strain BRE1, stronger effect = lower value 1.08 | locus YDL101C, strain DUN1, stronger effect = lower value 1.02 | locus YDL134C, strain PPH21, stronger effect = lower value 1.02 | locus YDL185W, strain tfp1, stronger effect = lower value 0.979 | locus YDL192W, strain arf1, stronger effect = lower value 0.989 | locus YDR001C, strain nth1, stronger effect = lower value 0.993 | locus YDR069C, strain doa4, stronger effect = lower value 0.983 | locus YDR101C, strain arx1, stronger effect = lower value 0.983 | locus YDR137W, strain rgp1, stronger effect = lower value 1.05 | locus YDR150W, strain NUM1, stronger effect = lower value 1.02 | locus YDR159W, strain sac3, stronger effect = lower value 0.973 | locus YDR162C, strain NBP2, stronger effect = lower value 1.01 | locus YDR195W, strain ref2 0.915 | locus YDR297W, strain sur2, stronger effect = lower value 0.998 | locus YDR318W, strain mcm21, stronger effect = lower value 0.996 | locus YDR334W, strain swr1, stronger effect = lower value 0.982 | locus YDR335W, strain msn5, stronger effect = lower value 0.998 | locus YDR388W, stronger effect = lower value 0.986 | locus YDR392W, strain spt3, stronger effect = lower value 0.978 | locus YDR502C, strain sam2, stronger effect = lower value 1 | locus YEL003W, strain gim4, stronger effect = lower value 0.993 | locus YEL037C, strain rad23, stronger effect = lower value 0.989 | locus YEL061C, strain CIN8 (second series), stronger effect = lower value 0.983 | locus YEL061C, strain CIN8, stronger effect = lower value 1.01 | locus YER015W, strain faa2, stronger effect = lower value 0.991 | locus YER016W, strain bim1, stronger effect = lower value 0.991 | locus YER110C, stronger effect = lower value 0.994 | locus YER111C, strain swi4, stronger effect = lower value 0.984 | locus YER155C, strain BEM2 (second series), stronger effect = lower value 0.97 | locus YER155C, strain BEM2, stronger effect = lower value 1.02 | locus YER167W, strain BCK2, stronger effect = lower value 1 | locus YFR010W, strain ubp6, stronger effect = lower value 0.992 | locus YGL078C, strain dbp3, stronger effect = lower value 0.966 | locus YGL086W, strain mad1, stronger effect = lower value 0.994 | locus YGL167C, strain pmr1, stronger effect = lower value 0.987 | locus YGL173C, strain kem1, stronger effect = lower value 0.987 | locus YGL227W, strain vid30, stronger effect = lower value 0.982 | locus YGL240W, strain doc1, stronger effect = lower value 0.974 | locus YGL248W, strain PDE1, stronger effect = lower value 1.02 | locus YGL253W, strain hxk2, stronger effect = lower value 0.99 | locus YGR078C, strain PAC10, stronger effect = lower value 1.03 | locus YGR135W, strain pre9, stronger effect = lower value 0.993 | locus YGR229C, strain SMI1, stronger effect = lower value 1.03 | locus YGR252W, strain gcn5, stronger effect = lower value 0.991 | locus YHR013C, strain ard1, stronger effect = lower value 0.954 | locus YHR027C, strain rpn1, stronger effect = lower value 0.996 | locus YHR030C, strain SLT2, stronger effect = lower value 1.02 | locus YHR079C, strain IRE1 (second series), stronger effect = lower value 0.988 | locus YHR094C, strain hxt1, stronger effect = lower value 0.992 | locus YHR129C, strain ARP1, stronger effect = lower value 1.03 | locus YHR142W, strain chs7, stronger effect = lower value 1 | locus YHR200W, strain rpn10, stronger effect = lower value 0.986 | locus YIL066C, strain RNR3, stronger effect = lower value 1.02 | locus YIL073C, strain SPO22, stronger effect = lower value 0.999 | locus YIL125W, strain kgd1, stronger effect = lower value 0.984 | locus YIR030C, strain dcg1, stronger effect = lower value 0.986 | locus YJL092W, strain hpr5, stronger effect = lower value 0.998 | locus YJL095W, strain BCK1 (second series), stronger effect = lower value 0.986 | locus YJL095W, strain BCK1, stronger effect = lower value 1.02 | locus YJL115W, strain asf1, stronger effect = lower value 0.972 | locus YJL129C, strain trk1, stronger effect = lower value 0.986 | locus YJL134W, strain LCB3, stronger effect = lower value 1.02 | locus YJL154C, strain vps35, stronger effect = lower value 0.993 | locus YJL164C, strain tpk1, stronger effect = lower value 0.996 | locus YJL166W, strain qcr8, stronger effect = lower value 0.994 | locus YJL168C, strain set2, stronger effect = lower value 0.989 | locus YJL187C, strain SWE1 (second series), stronger effect = lower value 1.02 | locus YJL187C, strain SWE1, stronger effect = lower value 0.995
